From PubChem BioAssay (NCATS)
Inconclusive results are not listed. The source made the active and inactive calls. Calls follow the shape of the dose curve; as a rule, active = well fitted curve in the direction sought with a large enough effect; inconclusive = small, poorly fitted or top-dose-only effect, or another doubt; inactive = no such curve, though single readings can be large; an effect the other way counts as inactive or inconclusive.

Key:
CRL-7250 = normal cell line; assay: Cytotoxic Profiling of Annotated Libraries Using Quantitative High-Throughput Screening (AID 1296008); details: Five cell lines viability, CellTiter-Glo ATP luminescence, 48-72 h; max response: active compounds read low; also: nearly all actives have a fitted effect of over 60% in size; as to max response: % is scaled to controls: 0 for no effect and ±100 for the full control effect
Method in brief: (§1)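 Cytotoxicity was measured as CellTiter-Glo ATP luminescence, read after 10 min at room temperature. Compound treatment of the cells lasted 48 or 72 hr at 37 degrees Celsius in a qHTS format.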

HEK293 = assay: as above; details: Five cell lines viability, CellTiter-Glo ATP luminescence, 48-72 h; max response: active compounds read low
Method in brief: as §1

HaCat [1] = assay: as above; details: Five cell lines viability, CellTiter-Glo ATP luminescence, 48-72 h; max response: active compounds read low
Method in brief: as §1

KB-3-1 = assay: as above; details: Five cell lines viability, CellTiter-Glo ATP luminescence, 48-72 h; max response: active compounds read low
Method in brief: as §1

NIH3T3 = assay: as above; details: Five cell lines viability, CellTiter-Glo ATP luminescence, 48-72 h; max response: active compounds read low
Method in brief: as §1

HACAT [2] = assay: qHTS assay to identify novel small-molecules to repurpose for Merkel cell carcinoma treatment (AID 1296009); details: MCC and control cell lines, CellTiter-Glo viability, 72 h; at 44.8 µM (top of the series) unless noted; also: nearly all actives have a fitted effect of over 60% in size
Method in brief: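 Cell viability measured by CellTiter-Glo following 72 hr compound treatment at 37 degree celsius, with NPC and MIPE libraries tested in 8- and 11-point concentration series.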

C33A = assay: Primary qHTS to identify gynecologic anti-cancer compounds using libraries of approved drugs and bioactive compounds (AID 1345084); details: Gynecologic cancer cell panel viability, ATPlite luminescence, 48 h; series mostly up to 57.5 µM; also: % is scaled to controls: 0 for no effect and ±100 for the full control effect; nearly all actives have a fitted effect of over 55% in size
Method in brief: (§2)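 ATP-based viability (ATPlite), 1,000 cells/well, 16 h pre-incubation, 48 h compound at 37 C, 5% CO2, 15 min RT before read.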

CAOV3 = assay: as above; details: Gynecologic cancer cell panel viability, ATPlite luminescence, 48 h; series mostly up to 57.5 µM
Method in brief: as §2

CASKI = assay: as above; details: Gynecologic cancer cell panel viability, ATPlite luminescence, 48 h; series mostly up to 57.5 µM
Method in brief: as §2

Es-2 = assay: as above; details: Gynecologic cancer cell panel viability, ATPlite luminescence, 48 h; series mostly up to 57.5 µM
Method in brief: as §2

HeLa = assay: as above; details: Gynecologic cancer cell panel viability, ATPlite luminescence, 48 h; series mostly up to 57.5 µM
Method in brief: as §2

Hek293T = assay: as above; details: Gynecologic cancer cell panel viability, ATPlite luminescence, 48 h, control line for the selectivity index; series mostly up to 57.5 µM
Method in brief: as §2

JEG-3 = assay: as above; details: Gynecologic cancer cell panel viability, ATPlite luminescence, 48 h; series mostly up to 57.5 µM
Method in brief: as §2

OV90 = assay: as above; details: Gynecologic cancer cell panel viability, ATPlite luminescence, 48 h; series mostly up to 57.5 µM
Method in brief: as §2

PA-1 = assay: as above; details: Gynecologic cancer cell panel viability, ATPlite luminescence, 48 h; series mostly up to 57.5 µM
Method in brief: as §2

C/C=C/C=C/C=C/C(=O)OC1C=C2C(O)OC(=O)[C@]2(O)[C@@]2(C)CCCC(C)(C)[C@H]12 (stereo not given in full)
inactive: max response (CRL-7250) -0.551% | max response (HEK293) 4.05% | outcome (HaCat [1]) | max response (KB-3-1) 4.24% | max response (NIH3T3) 3.08% | outcome (HACAT [2]) inactive [at 17.4 µM] | Potency (C33A) | Potency (CAOV3) | outcome (CASKI) | Potency (Es-2) | Potency (HeLa) | Potency (Hek293T) | Potency (JEG-3) | Potency (OV90) | Potency (PA-1)

C=C1CC[C@@H]2[C@@](C)(CO[C@@H]3O[C@H](CO)[C@@H](O)[C@H](O)[C@H]3O)[C@H](O)CC[C@@]2(C)[C@@H]1CC/C(C)=C/CO[C@@H]1O[C@H](CO)[C@@H](O)[C@H](O)[C@H]1O
inactive: outcome (CRL-7250) | max response (HEK293) -9.45% | outcome (HaCat [1]) | max response (KB-3-1) -3.96% | max response (NIH3T3) -12.7% | outcome (HACAT [2]) inactive [at 17.4 µM] | Potency (C33A) | Potency (CAOV3) | outcome (CASKI) | Potency (Es-2) | Potency (HeLa) | Potency (Hek293T) | Potency (JEG-3) | Potency (OV90) | Potency (PA-1)

C=C1C(OC(C)=O)C(=O)C2C(C)(C)C(O)CCC2(C)C1CC(OC(C)=O)/C(C)=C/COC(C)=O (stereo not given)
inactive: max response (CRL-7250) -6.92% | max response (HEK293) -10.7% | outcome (HaCat [1]) | max response (KB-3-1) 5.46% | max response (NIH3T3) -4.73% | outcome (HACAT [2]) inactive [at 17.4 µM] | Potency (C33A) | Potency (CAOV3) | outcome (CASKI) | Potency (Es-2) | Potency (HeLa) | Potency (Hek293T) | Potency (JEG-3) | Potency (OV90) | Potency (PA-1)

Cc1oc(S(=O)(=O)N2CCCCC2)cc1NC(=O)Nc1ccccc1
inactive: outcome (CRL-7250) | max response (HEK293) -1.71% | outcome (HaCat [1]) | outcome (KB-3-1) | max response (NIH3T3) -1.71% | outcome (HACAT [2]) | Potency (C33A) | Potency (CAOV3) | outcome (CASKI) | Potency (Es-2) | Potency (HeLa) | Potency (Hek293T) | Potency (JEG-3) | Potency (OV90) | Potency (PA-1)

C[C@H]1CCN2C[C@]34C[C@@]5(C(=O)Nc6c5ccc5c6OC=CC(C)(C)O5)C(C)(C)C3C[C@]12C(=O)N4C (stereo not given in full)
inactive: outcome (CRL-7250) | max response (HEK293) -13.2% | outcome (HaCat [1]) | max response (KB-3-1) -2.39% | max response (NIH3T3) 3.63% | outcome (HACAT [2]) inactive [at 17.4 µM] | Potency (C33A) | Potency (CAOV3) | outcome (CASKI) | Potency (Es-2) | Potency (HeLa) | Potency (Hek293T) | Potency (JEG-3) | Potency (OV90) | Potency (PA-1)

C[C@@H]1O[C@@H](O[C@H]2[C@H](OC(=O)[C@]34CCC(C)(C)C[C@H]3C3=CCC5[C@@]6(C)CC[C@H](O[C@@H]7O[C@H](CO[C@@H]8OC[C@H](O)[C@H](O)[C@H]8O)[C@@H](O)[C@H](O)[C@H]7O)C(C)(C)C6CC[C@@]5(C)[C@]3(C)C[C@H]4O)OC[C@@H](O)[C@@H]2O)[C@H](O)[C@H](O[C@@H]2OC[C@](O)(CO)[C@H]2O)[C@H]1O[C@@H]1OC[C@H](O)[C@H](O[C@@H]2OC[C@@H](O)[C@H](O)[C@H]2O)[C@H]1O (stereo not given in full)
inactive: outcome (CRL-7250) | max response (HEK293) -12.4% | outcome (HaCat [1]) | max response (KB-3-1) 6% | max response (NIH3T3) -2.23% | outcome (HACAT [2]) inactive [at 9.27 µM] | activity change, negative = cytotoxicity (C33A) -0.179% [at 6.55 µM] | activity change, negative = cytotoxicity (CAOV3) 23.4% [at 6.55 µM] | activity change, negative = cytotoxicity (CASKI) 9.95% [at 6.55 µM] | activity change, negative = cytotoxicity (Es-2) 8.45% [at 6.55 µM] | activity change, negative = cytotoxicity (HeLa) 22.1% [at 6.55 µM] | activity change, negative = cytotoxicity (Hek293T) 8.51% [at 6.55 µM] | activity change, negative = cytotoxicity (JEG-3) -2.51% [at 6.55 µM] | activity change, negative = cytotoxicity (OV90) -11.9% [at 6.55 µM] | activity change, negative = cytotoxicity (PA-1) -3.2% [at 6.55 µM]

Cn1cc(-c2c[nH]c3ncnc(N4CCOCC4)c23)cn1
inactive: max response (CRL-7250) 0.569% | max response (HEK293) -23.9% | outcome (HaCat [1]) | outcome (KB-3-1) | outcome (NIH3T3) | outcome (HACAT [2]) | Potency (C33A) | Potency (CAOV3) | outcome (CASKI) | Potency (Es-2) | Potency (HeLa) | Potency (Hek293T) | Potency (JEG-3) | Potency (OV90) | Potency (PA-1)

C=CC(C)(O)CC/C=C(\C)C(=O)O[C@@H]1[C@@H](O)[C@H](OC(C)(C=C)CC/C=C(\C)C(=O)O[C@@H]2O[C@H](CO)[C@@H](O)[C@H](O)[C@H]2O)O[C@H](CO)[C@H]1OC(=O)/C(C)=C/CCC(C)(O)C=C (stereo not given in full)
inactive: max response (CRL-7250) 1.38% | max response (HEK293) -3.95% | outcome (HaCat [1]) | outcome (KB-3-1) | max response (NIH3T3) 1.18% | outcome (HACAT [2]) inactive [at 9.27 µM] | activity change, negative = cytotoxicity (C33A) 1.06% [at 11.6 µM] | activity change, negative = cytotoxicity (CAOV3) -0.925% [at 11.6 µM] | activity change, negative = cytotoxicity (CASKI) -1.1% [at 11.6 µM] | activity change, negative = cytotoxicity (Es-2) 0.394% [at 11.6 µM] | activity change, negative = cytotoxicity (HeLa) -4.07% [at 11.6 µM] | activity change, negative = cytotoxicity (Hek293T) 7.88% [at 11.6 µM] | activity change, negative = cytotoxicity (JEG-3) -0.355% [at 11.6 µM] | activity change, negative = cytotoxicity (OV90) -1.43% [at 11.6 µM] | activity change, negative = cytotoxicity (PA-1) 3.07% [at 11.6 µM]

C=C1CCC(OC(C)=O)C2(C)CC3OC(=O)C(C)=C3CC12 (stereo not given)
inactive: max response (CRL-7250) -0.951% | max response (HEK293) -10.1% | outcome (HaCat [1]) | max response (KB-3-1) 3.31% | max response (NIH3T3) -1.87% | outcome (HACAT [2]) | Potency (C33A) | Potency (CAOV3) | outcome (CASKI) | Potency (Es-2) | Potency (HeLa) | Potency (Hek293T) | Potency (JEG-3) | Potency (OV90) | Potency (PA-1)

C=C1CC[C@H]2[C@@](C)(CCC(O)[C@@]2(C)CO)[C@@H]1/C=C/C(=C\C(=O)O)C(=O)O (stereo not given in full)
inactive: max response (CRL-7250) -1.65% | max response (HEK293) -0.745% | outcome (HaCat [1]) | outcome (KB-3-1) | max response (NIH3T3) -1.97% | outcome (HACAT [2]) | Potency (C33A) | Potency (CAOV3) | outcome (CASKI) | Potency (Es-2) | Potency (HeLa) | Potency (Hek293T) | Potency (JEG-3) | Potency (OV90) | Potency (PA-1)
